# System: Vero E6 infected with SARS-CoV-2
# Assay: inhibition of SARS-CoV-2 cytopathic effect; higher = more antiviral protection, active = above 15
# Conditions: 1 nM; 48 h
row,SMILES,inhibition of SARS-CoV-2 cytopathic effect
1,c1cnc2c([O][Ga]([O]c3cccc4cccnc34)[O]c3cccc4cccnc34)cccc2c1 [gallium-triquinolin-8-olate],-0.23% (inactive)
2,CN1CCCC(n2nc(Cc3ccc(Cl)cc3)c3ccccc3c2=O)CC1 (stereo unspecified) [azelastine],-1.24% (inactive)
3,C[C@H]1C[C@@H]2[C@H]([C@@H](O)C[C@@]3(C)[C@H]2CC[C@]3(O)C(=O)COC(=O)CCC(=O)O)[C@@]2(C)C=CC(=O)C=C12 [methylprednisolone-sodium-succinate],-0.2% (inactive)
4,CN1C[C@@H](NS(=O)(=O)N(C)C)C[C@@H]2c3cccc4c3c(cn4C)C[C@H]21 [mesulergine],-0.67% (inactive)
5,CCS(=O)(=O)N(Cc1cccnc1)c1cccc(-c2ccc(C#N)cc2)c1,1.24% (inactive)
6,COC(=O)[C@@H]1C[C@H](OC(C)=O)C(=O)[C@H]2[C@@]1(C)CC[C@H]1C(=O)O[C@H](c3ccoc3)C[C@]21C [salvinorin-A],-2.48% (inactive)
7,O=C(O)c1ccccc1Nc1cccc(OCc2ccc3ccccc3n2)c1,-0.27% (inactive)
8,C/C=C/c1cc(OC)c(OC)cc1OC [alpha-asarone],0.99% (inactive)
9,Cc1ccc(S(=O)(=O)Nc2ccc3c(c2)c(C(=O)C(F)(F)F)cn3CC(=O)N[C@@H](CC(C)C)C(=O)O)cc1,0.38% (inactive)
10,Cc1ccc(-n2nc(C(C)(C)C)cc2NC(=O)NCc2cc(F)ccc2Oc2ccc3c(cnn3CCO)c2)cc1 [pexmetinib],-0.97% (inactive)
11,Cc1cn([C@H]2C[C@H](N=[N+]=[N-])[C@@H](CO)O2)c(=O)[nH]c1=O [zidovudine],3.53% (inactive)
12,O=C1NC(c2ccccc2)(c2ccccc2)C(=O)N1COP(=O)(O)O [fosphenytoin],2.33% (inactive)
13,OC[C@@H](O)[C@@H](O)[C@@H](O)CO [ribitol],2.52% (inactive)
14,CN1C(=O)CCS(=O)(=O)C1c1ccc(Cl)cc1 (stereo unspecified) [chlormezanone],-2.2% (inactive)
15,O=C(C1CCCCC1)N1CC(=O)N2CCc3ccccc3C2C1 (stereo unspecified) [praziquantel],-1.8% (inactive)
16,O=C(NC1CCNCC1)[C@@H]1CC[C@@H]2CN1C(=O)N2OS(=O)(=O)O [relebactam],0.07% (inactive)

# Same assay, conditions: 8.33 nM; 48 h
row,SMILES,inhibition of SARS-CoV-2 cytopathic effect
1,N#CC(=C(/N)Sc1ccccc1N)/C(C#N)=C(/N)Sc1ccccc1N,0.76% (inactive)
2,CC(C)[C@@H]1C(=O)N(S(C)(=O)=O)[C@@H]2CCN(C(=O)/C=C/CN3CCCCC3)[C@H]21,-1.45% (inactive)
3,O=P(O)(O)C(Cl)(Cl)P(=O)(O)O [clodronic-acid],0.27% (inactive)
4,CCCCCCCC/C=C\CCCCCCCC(=O)NCCO [oleoylethanolamide],-0.89% (inactive)
5,COc1cc2ncc(-c3ccccc3)nc2cc1OC [tyrphostin-AG-1296],0.53% (inactive)
6,CNC[C@H](O)c1ccc(O)c(O)c1 [epinephrine],3.04% (inactive)
7,CC(=O)Nc1cccc(-n2c(=O)n(C3CC3)c(=O)c3c(Nc4ccc(I)cc4F)n(C)c(=O)c(C)c32)c1 [trametinib],-7.51% (inactive)
8,Cc1ccc2cc(-c3c(C)ccc(C(=O)c4c(-c5ccccc5)n(C)n(-c5ccccc5)c4=O)c3N)ccc2n1,-0.19% (inactive)
9,Cc1csc2c(N[C@@H](C)CN3CCN(S(=O)(=O)c4ccc(Cl)c(Cl)c4)CC3)ncnc12 [LPA2-antagonist-1],-0.37% (inactive)
10,Cc1[nH]nc(C(F)(F)F)c1Cc1sc2c(c1C(=O)N1C[C@](C)(O)CO1)c(=O)n(C)c(=O)n2C(C)C,-1.35% (inactive)
11,COc1ccc(NS(=O)(=O)c2ccc(N)cc2)nn1 [sulfamethoxypyridazine],2.28% (inactive)
12,COc1ccc(C[C@H]2NC[C@H](O)[C@H]2OC(C)=O)cc1 [anisomycin],6% (inactive)
13,C=CCc1cccc(/C=N/NC(=O)CN2CCN(Cc3ccccc3)CC2)c1O,0.95% (inactive)
14,Cc1c(C(N)=O)cc([N+](=O)[O-])cc1[N+](=O)[O-] [dinitolmide],2.03% (inactive)
15,CNC1CCCN(c2c(F)cc3c(=O)c(C(=O)O)cn(C4CC4)c3c2OC)C1 (stereo unspecified) [balofloxacin],0.66% (inactive)
16,CC1=NN(c2ccc(C)c(C)c2)C(=O)/C1=N\Nc1cccc(-c2cccc(C(=O)O)c2)c1O [eltrombopag],2.25% (inactive)
17,O=C(NCCCN1CCOCC1)c1ccc(Cl)cc1 [eprobemide],1.72% (inactive)
18,O=c1c(O)c(-c2ccc(O)cc2)oc2cc(O)cc(O)c12 [kaempferol],12% (inactive)
19,CCCCCCCCCCCCCCCCCCN(CCCCCCCCCCCCCCCCCC)CCCN(CCO)CCO [avridine],-6.98% (inactive)
20,O=C1NC(=O)c2c1c1c3ccccc3[nH]c1c1[nH]c3ccccc3c21 [arcyriaflavin-a],-1.16% (inactive)

row,SMILES,inhibition of SARS-CoV-2 cytopathic effect
1,CC(=O)OC[C@H]1O[C@@H](n2ccc(=O)[nH]c2=O)[C@H](OC(C)=O)[C@@H]1OC(C)=O [uridine-triacetate],0.37% (inactive)
2,O=C(NC1CCOCC1)c1ccc(-c2cc(-c3c[nH]nc3-c3ccccn3)ccn2)cc1,0.61% (inactive)
3,O=C(NCC1CCCCN1)c1cc(OCC(F)(F)F)ccc1OCC(F)(F)F (stereo unspecified) [flecainide],1.45% (inactive)
4,O=C1Nc2ccccc2/C1=C1/Nc2ccccc2C1=O [indirubin],-1.11% (inactive)
5,c1cnc2c([O][Ga]([O]c3cccc4cccnc34)[O]c3cccc4cccnc34)cccc2c1 [gallium-triquinolin-8-olate],1.56% (inactive)
6,CN1CCCC(n2nc(Cc3ccc(Cl)cc3)c3ccccc3c2=O)CC1 (stereo unspecified) [azelastine],-0.03% (inactive)
7,C[C@H]1C[C@@H]2[C@H]([C@@H](O)C[C@@]3(C)[C@H]2CC[C@]3(O)C(=O)COC(=O)CCC(=O)O)[C@@]2(C)C=CC(=O)C=C12 [methylprednisolone-sodium-succinate],2.8% (inactive)
8,CN1C[C@@H](NS(=O)(=O)N(C)C)C[C@@H]2c3cccc4c3c(cn4C)C[C@H]21 [mesulergine],0.79% (inactive)
9,CCS(=O)(=O)N(Cc1cccnc1)c1cccc(-c2ccc(C#N)cc2)c1,1.74% (inactive)
10,COC(=O)[C@@H]1C[C@H](OC(C)=O)C(=O)[C@H]2[C@@]1(C)CC[C@H]1C(=O)O[C@H](c3ccoc3)C[C@]21C [salvinorin-A],-1.89% (inactive)
11,O=C(O)c1ccccc1Nc1cccc(OCc2ccc3ccccc3n2)c1,2.38% (inactive)
12,C/C=C/c1cc(OC)c(OC)cc1OC [alpha-asarone],0.62% (inactive)
13,Cc1ccc(S(=O)(=O)Nc2ccc3c(c2)c(C(=O)C(F)(F)F)cn3CC(=O)N[C@@H](CC(C)C)C(=O)O)cc1,-1.93% (inactive)
14,Cc1ccc(-n2nc(C(C)(C)C)cc2NC(=O)NCc2cc(F)ccc2Oc2ccc3c(cnn3CCO)c2)cc1 [pexmetinib],-3.1% (inactive)
15,Cc1cn([C@H]2C[C@H](N=[N+]=[N-])[C@@H](CO)O2)c(=O)[nH]c1=O [zidovudine],3.15% (inactive)
16,O=C1NC(c2ccccc2)(c2ccccc2)C(=O)N1COP(=O)(O)O [fosphenytoin],4.09% (inactive)
17,OC[C@@H](O)[C@@H](O)[C@@H](O)CO [ribitol],3.83% (inactive)
18,CN1C(=O)CCS(=O)(=O)C1c1ccc(Cl)cc1 (stereo unspecified) [chlormezanone],-0.15% (inactive)
19,O=C(C1CCCCC1)N1CC(=O)N2CCc3ccccc3C2C1 (stereo unspecified) [praziquantel],0.08% (inactive)
20,O=C(NC1CCNCC1)[C@@H]1CC[C@@H]2CN1C(=O)N2OS(=O)(=O)O [relebactam],1.87% (inactive)

# Reference: the supplement of paper PMC13380429
